This note sets out measurements from PubChem BioAssay (NCATS).

The nature of test [1]: Drug repurposing screens with cells derived from glioblastoma tumor samples (AID 1345199). Also: nearly all actives have a fitted effect of over 40% in size. Also: potency is read from the fitted curve at half-maximal effect. As to activity, negative = cell killing: % is scaled to controls: 0 for no effect and ±100 for the full control effect. To be noted: GBM patient neurospheres viability, ATP luminescence, 48 h. The essentials:
(§1)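 Four patient lines of CD133+ GBM neurospheres were screened at several concentrations; hits were retested in those lines plus three slower-growing GBM lines, using 48-hour treatment and ATP-based viability.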

The target in test [2] is Nuclear receptor subfamily 1 group I member 2 (Rattus norvegicus) (UniProt Q9R1A7). Briefly: qHTS assay for small molecule activators of the rat pregnane X receptor (rPXR) signaling pathway (AID 651751; call rule not given here; also: 0% is about no effect). The conditions noted are these: rPXR reporter cells, luciferase (One-Glo), 24 h.
Sequence of Nuclear receptor subfamily 1 group I member 2 (Rattus norvegicus) (Q9R1A7 whole entry, looked up): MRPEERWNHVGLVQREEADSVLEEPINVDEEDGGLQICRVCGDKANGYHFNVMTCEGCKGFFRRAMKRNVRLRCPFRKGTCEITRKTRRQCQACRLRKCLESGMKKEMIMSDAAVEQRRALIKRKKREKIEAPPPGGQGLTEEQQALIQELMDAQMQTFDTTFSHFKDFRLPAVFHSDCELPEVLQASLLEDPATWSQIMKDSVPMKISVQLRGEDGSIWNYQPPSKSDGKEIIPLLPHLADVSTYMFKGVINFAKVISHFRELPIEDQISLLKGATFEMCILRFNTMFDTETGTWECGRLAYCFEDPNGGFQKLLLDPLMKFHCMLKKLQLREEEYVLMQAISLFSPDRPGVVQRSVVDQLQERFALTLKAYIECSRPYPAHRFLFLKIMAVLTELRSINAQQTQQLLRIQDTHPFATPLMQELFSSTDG
Test [3] is described as follows: qHTS assay for small molecule activators of the human pregnane X receptor (PXR) signaling pathway (AID 720659; call rule not given here; also: 0% is about no effect). The conditions noted are these: DPX-2 HepG2 CYP3A4-luciferase, 24 h; series mostly up to 92.3 µM.
The test system of test [4] is astro (control astrocytes). Briefly: Drug repurposing screens with cells derived from glioblastoma tumor samples (AID 1345199). Also: nearly all actives have a fitted effect of over 40% in size. Also: potency is read from the fitted curve at half-maximal effect. As to activity, negative = cell killing: % is scaled to controls: 0 for no effect and ±100 for the full control effect. The conditions noted are these: viability, ATP luminescence, 48 h; series mostly up to 45.9 µM. The essentials: as §1
[5] abbreviates: at 45.9 µM (top of the series), tumour line B.
[6] abbreviates: at 45.9 µM (top of the series), tumour line D.
[7] abbreviates: at 46 µM (top of the series), tumour line A.
Where [8] appears, read: at 46.1 µM (top of the series), tumour line C.

Values without a mark were called inactive. Records with an inconclusive call do not appear. Activity calls are given as the source filed them. Unless noted, calls follow the shape of the dose curve; as a rule, active = well fitted inhibition curve with a large enough effect; inconclusive = small, poorly fitted or top-dose-only effect; inactive = flat fitted curve, though single readings scatter.

With `CC/C=C\C/C=C\C/C=C\CCCCCCCC(=O)O`, the activity, negative = cell killing was 8.6% in test [1] (setting [5]), -7.43% in test [1] (setting [6]), -13.9% in test [1] (setting [7]) and 5.73% in test [1] (setting [8]). Also, the max response in test [2] was -2.75%. In addition, the molecule was classed as inactive in test [3].

Take `CC(O)CN(C)C` (stereo not drawn): the activity, negative = cell killing was -7.97% in test [1] (setting [5]), -11.2% in test [1] (setting [6]) and -3.25% in test [1] (setting [8]). Besides, in test [4], the Potency result is “inactive”.

In the case of `CN1CCN(C(c2ccccc2)c2ccc(Cl)cc2)CC1` (stereo not drawn), the activity, negative = cell killing in test [1] (at 20 µM (top of the series), tumour line C) is 3.89%; in test [1] (at 21.2 µM (top of the series), tumour line B), -16.8%. For the same molecule, in test [1] (tumour line A), the Potency is 11.2 µM (active). The Potency entry in test [4] was “inactive”.

On to `CC(=O)N[C@@H]([C@@H](O)[C@H](O)[C@H](O)CO)[C@@H](O)CC(=O)C(=O)O`, for which the activity, negative = cell killing in test [1] (setting [5]) is -12%; in test [1] (setting [6]) it was -21.2%; in test [1] (setting [8]) it was -14.1%. Further, the Potency entry in test [4] is “inactive”.

Regarding `CC12CCC(C[N+](C)(CCC[N+](C)(C)C)C1)C2(C)C` (stereo not drawn), the activity, negative = cell killing in test [1] (setting [5]) is -11.8%; in test [1] (setting [6]) it was -25.7%; in test [1] (setting [8]), 21.9%. Besides, in test [4], the Potency result is “inactive”.

Regarding `CCC[C@@H]1C[C@@H](C(=O)N[C@@H]([C@H]2O[C@H](SC)[C@H](O)[C@@H](O)[C@H]2O)[C@H](C)Cl)N(C)C1`, the activity, negative = cell killing in test [1] (setting [5]) is 1.77%; in test [1] (setting [6]), -7.32%; in test [1] (setting [7]) it was -25.1%. For the same molecule, in test [4], the Potency entry is “inactive”.

For the molecule `C[C@@H]1C[C@H]2[C@@H]3C[C@H](F)C4=CC(=O)C=C[C@]4(C)[C@@]3(Cl)[C@@H](O)C[C@]2(C)[C@H]1C(=O)COC(=O)C(C)(C)C`, the activity, negative = cell killing is -18.4% in test [1] (setting [5]), -9.89% in test [1] (setting [6]) and -26.7% in test [1] (setting [8]). For the same molecule, the Potency result in test [4] is “inactive”.

As to `NC(=O)Oc1ccc(Cc2ccccc2)cc1`, the activity, negative = cell killing is -5.11% in test [1] (setting [5]), -13.8% in test [1] (setting [6]) and -22.5% in test [1] (setting [8]). The Potency entry in test [4] was “inactive”.

Take `S=C1SCN(Cc2ccccc2)CN1Cc1ccccc1`: the activity, negative = cell killing in test [1] (setting [6]) is -15%; in test [1] (setting [8]), -9.54%. In addition, in test [1] (tumour line A), the Potency was 11.2 µM (active). Besides, the Potency entry in test [4] was “inactive”.

Consider `CCc1ccc(S(=O)(=O)O)cc1`, for which the activity, negative = cell killing in test [1] (setting [5]) was 3.64%; in test [1] (setting [6]) it was -9.65%; in test [1] (setting [8]) it was -22.1%. Further, the Potency entry in test [4] is “inactive”.

Consider `CCC(Cc1c(I)cc(I)c(O)c1I)C(=O)O` (stereo not drawn), for which the activity, negative = cell killing in test [1] (setting [5]) was -7.21%; in test [1] (setting [6]), -2.81%; in test [1] (setting [7]), -17.6%. Moreover, the Potency entry in test [4] was “inactive”.

`CC(C)=CCC/C(C)=C/C=C/C(C)=C/C=C/C(C)=C/C=C/C=C(C)/C=C/C=C(C)/C=C/C=C(\C)CCC=C(C)C`: the activity, negative = cell killing in test [1] (setting [5]) was -10.4%; in test [1] (setting [6]), -12.4%; in test [1] (setting [8]), 14.8%. Also, in test [4], the Potency entry was “inactive”.

As for `O=C1N=C2SCCN2C(=O)C1Cc1ccc(Cl)cc1` (stereo not drawn), the activity, negative = cell killing is -17.4% in test [1] (setting [5]), -11.7% in test [1] (setting [6]) and -2.54% in test [1] (setting [8]). For the same molecule, the Potency entry in test [4] is “inactive”.

Consider `CC1=C[C@H](O)CC(C)(C)[C@H]1/C=C/C(C)=C/C=C/C(C)=C/C=C/C=C(C)/C=C/C=C(C)/C=C/C1=C(C)C[C@@H](O)CC1(C)C`, for which the activity, negative = cell killing in test [1] (setting [5]) was -18.9%; in test [1] (setting [6]), -21.1%; in test [1] (setting [8]), -27.4%. In addition, in test [4], the Potency entry was “inactive”.

In the case of `CCCCCCCCCCCCCCCC(=O)OC[C@@H](O)[C@H]1OC[C@H](O)[C@H]1O`, the figures for the activity, negative = cell killing in test [1] (setting [5]), in test [1] (setting [6]) and in test [1] (setting [8]) were -4.52%, 10.4% and -6.66%, respectively. In addition, the Potency result in test [4] was “inactive”.

With `O=C1c2ccccc2C(=O)C1c1ccc(F)cc1`, the results for the activity, negative = cell killing in test [1] (setting [5]), in test [1] (setting [6]) and in test [1] (setting [7]) were -20.2%, -13.5% and -45.8%, respectively. The Potency result in test [4] was “inactive”.

For `CC(C)C1=CC2=CC[C@@H]3[C@](C)(CCC[C@@]3(C)C(=O)O)[C@H]2CC1`, the figures for the activity, negative = cell killing in test [1] (setting [5]), in test [1] (setting [6]) and in test [1] (setting [8]) were -3.87%, 2.46% and -9.17%, respectively. Moreover, the Potency entry in test [4] was “inactive”.

Consider `CC[C@H]1OC(=O)[C@H](C)[C@@H](O[C@H]2C[C@@](C)(OC)[C@@H](O)[C@H](C)O2)C(C)[C@@H](O[C@@H]2O[C@H](C)C[C@H](N(C)C)[C@@H]2O)[C@](C)(OC)C[C@@H](C)C(=O)[C@H](C)[C@@H](O)[C@]1(C)O` (stereo partly drawn), for which the activity, negative = cell killing in test [1] (setting [5]) is -10.3%; in test [1] (setting [6]) it was -27.7%; in test [1] (setting [8]), 2.27%. In addition, the Potency result in test [4] is “inactive”.

Turning to `CCCCCCCCCCCCCCCCCC(=O)OCC(C)O` (stereo not drawn), the activity, negative = cell killing in test [1] (setting [5]) is -18.7%; in test [1] (setting [6]), -0.865%; in test [1] (setting [7]), -14.9%. Besides, the Potency result in test [4] was “inactive”.

`CCN(CC)CCOC(=O)c1cccnc1`: the activity, negative = cell killing in test [1] (setting [5]) is -9.24%; in test [1] (setting [6]), 9.6%; in test [1] (setting [8]), -9.84%. In addition, the Potency entry in test [4] is “inactive”.

`NC(Cc1ccccc1)C(=O)O` (stereo not drawn): the activity, negative = cell killing in test [1] (setting [5]) was -8.84%; in test [1] (setting [6]), 10.2%; in test [1] (setting [8]), -12.6%. In test [4], the Potency entry is “inactive”.

With `CCOC(=O)c1c[nH]c2cc(OCC(C)C)c(OCC(C)C)cc2c1=O`, the results for the activity, negative = cell killing in test [1] (setting [5]), in test [1] (setting [6]) and in test [1] (setting [7]) were -9.16%, -17.4% and -29.7%, respectively. For the same molecule, the Potency result in test [4] is “inactive”.

Turning to `CCCCCCCCCCCCCCCCCCCCCC(=O)Nc1ccn([C@@H]2O[C@H](CO)[C@@H](O)[C@@H]2O)c(=O)n1`, the activity, negative = cell killing was -14.5% in test [1] (setting [5]), -7.79% in test [1] (setting [6]) and -16.8% in test [1] (setting [8]). Moreover, the Potency entry in test [4] is “inactive”.

Consider `O=C(O)C1=C(CSc2nnnn2CS(=O)(=O)O)CS[C@@H]2[C@H](NC(=O)[C@H](O)c3ccccc3)C(=O)N12`, for which the figures for the activity, negative = cell killing in test [1] (setting [5]), in test [1] (setting [6]) and in test [1] (setting [8]) were -15.2%, -23.3% and -17.1%, respectively. The Potency result in test [4] was “inactive”.
